HT1080 IDH1KD tx: qHTS for induction of synthetic lethality in tumor cells producing 2HG: qHTS for the HT-1080-IDH1KD cell line; HT-1080 IDH1 knockdown viability, ATP luminescence, 48 h; Potency, µM (series often up to 46.1 µM), hits mostly cytotoxic; hit rate 2% among 360,000; AID 686971, 2013
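HT-1080-IDH1KD cells (IDH1 knocked down), 750/well in RPMI with 5% FBS, treated with compound 48 h at 37 degrees C. Viability by CellTiter-Glo luminescence, normalised to DMSO and no-cell wells; concentration-response curves classed.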
HT1080-NT tox: qHTS for induction of synthetic lethality in tumor cells producing 2HG: qHTS for the HT-1080-NT fibrosarcoma cell line; HT-1080-NT fibrosarcoma viability, CellTiter-Glo ATP luminescence, 48 h; Potency, µM (series often up to 46.1 µM), actives largely listed as cytotoxic; hit rate 1.6% among 360,000; AID 686970, 2013;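 note: NT is the 2HG producing partner of a matched IDH1 knockdown line; nearly all actives have a fitted effect of over 55% in size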
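HT-1080-NT; 750 cells/well; 5% FBS RPMI; 48 h compound, 37 degrees C; CellTiter-Glo luminescence; curve fitting and curve-class assignment.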
IL-1B inflam inh: qHTS for Inhibitors of Inflammasome Signaling: IL-1-beta AlphaLISA Primary Screen; THP-1 LPS/ATP IL-1B secretion, AlphaLISA, 16 h; stronger effect = lower value; activity change, % at 57.5 µM; hit rate 4.7% among 360,000; in the data active = activity change below about -50%; inconclusive = mostly about -30% to -49%
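THP-1 cells pretreated 1 hr with compounds (up to 57.5 uM final), then stimulated with LPS (250 ng/mL final) plus ATP (1.25 mM final); secreted IL-1B measured by AlphaLISA after 16 hr, decreased signal indicating inhibition.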
TDP1 cell CPT: qHTS for Inhibitors of human tyrosyl-DNA phosphodiesterase 1 (TDP1): qHTS in cells in presence of CPT | chicken DT40 Tdp1-/-;hTDP1 cells + 20 nM CPT, ATP luminescence, 48 h | Potency, µM (doses to about 46.2 µM), hits mostly inhibitors | hit rate 12% among 420,000; note: nearly all actives have a fitted effect of over 55% in size
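Cell growth measured by CellTiter-Glo luminescence after a minimum 48 h, 37 C compound exposure with 20 nM CPT in Tdp1-knockout DT40 cells stably expressing hTDP1, seeded 400/well; qHTS titration format.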
DT40 TDP1 no CPT: qHTS for Inhibitors of human tyrosyl-DNA phosphodiesterase 1 (TDP1): qHTS in cells in absence of CPT. DT40 Tdp1-/- hTDP1 cells, no CPT, ATP luminescence, 48 h. Potency, µM (series often up to 46.2 µM), usual class: inhibitors. hit rate 15% among 420,000. AID 686978, 2013; note: nearly all actives have a fitted effect of over 55% in size
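Compound effects on proliferation are scored in DT40 Tdp1-/-;hTDP1 cells in the absence of CPT. ATP levels (CellTiter-Glo luminescence) are recorded after a ≥48 hr, 37 °C incubation.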
Numbers stand for hits; ! = not active in a repeat; [ ] = dose if it differs, or a comment. Only some compounds are listed: those with a hit (about 19% of all), similar ones and a draw of the others. Unless noted, calls come from the whole dose curve; as a rule, active = well fitted curve in the direction sought with a large enough effect; inconclusive = small, poorly fitted or top-dose-only effect, or another doubt; inactive = no such curve, though single readings can be large; an effect the other way counts as inactive or inconclusive.

How did FC(F)(F)c1nc(N2CCN(c3ccccc3)CC2)nc2c1CCCCC2 do in these assays?
HT1080 IDH1KD tx: inactive; HT1080-NT tox: inactive; IL-1B inflam inh: inactive; TDP1 cell CPT: inconclusive; DT40 TDP1 no CPT: 18µM

What do the screens show for `COC(=O)C1=C(c2ccc(F)cc2OCc2ccccc2)C[C@@H]2CC[C@H]1N2C(=O)NCc1ccc(OC)cc1`?
HT1080 IDH1KD tx: inactive; HT1080-NT tox: inactive; IL-1B inflam inh: inconclusive; TDP1 cell CPT: inconclusive; DT40 TDP1 no CPT: inconclusive

What do the screens show for `C=C(CO)CC1CC(O)[C@]2(C)OC3CC4OC5C[C@]6(C)O[C@]7(C)CCC8OC9C[C@]%10(C)OC%11C(C)=CC(=O)OC%11CC%10OC9C[C@@H](C)C8OC7CC6O[C@]5(C)C/C=C\C4OC3CC2O1` (some centres undefined)?
HT1080 IDH1KD tx: inactive; HT1080-NT tox: inactive; IL-1B inflam inh: inactive; TDP1 cell CPT: 23µM; DT40 TDP1 no CPT: 16µM

What do the screens show for `CC(C)CN1CC2(CCN(C(=O)c3ccncc3)CC2)C1`?
TDP1 cell CPT: inactive; DT40 TDP1 no CPT: inactive

How did Fc1ccccc1CCNCc1cccc(Cl)c1Cl do in these assays?
HT1080 IDH1KD tx: inactive; HT1080-NT tox: inactive; IL-1B inflam inh: inactive; TDP1 cell CPT: inconclusive; DT40 TDP1 no CPT: inactive

Results for COCCCNC(=S)NCCCNc1nc2cc(C)cc(C)c2cc1C#N ?
HT1080 IDH1KD tx: inactive; HT1080-NT tox: inactive; IL-1B inflam inh: inconclusive; TDP1 cell CPT: inconclusive; DT40 TDP1 no CPT: inconclusive

How did COc1cc(/C=N/Nc2ccc(S(N)(=O)=O)cc2)cc(OC)c1OC do in these assays?
HT1080 IDH1KD tx: inactive; HT1080-NT tox: inactive; IL-1B inflam inh: inactive; TDP1 cell CPT: inconclusive; DT40 TDP1 no CPT: 21µM

What do the screens show for `O=C(N/N=C/c1ccccc1OC(=O)N1CCOCC1)c1cccs1`?
HT1080 IDH1KD tx: inconclusive; HT1080-NT tox: inactive; IL-1B inflam inh: inactive; TDP1 cell CPT: 4.11µM; DT40 TDP1 no CPT: 4.61µM

How did CCN1C[C@]2(C)CC[C@H](OC)[C@]34C5C[C@@H]6CC[C@@](O)(C5C(=O)O6)C(C13)[C@@H](OC(=O)c1ccccc1)C24 do in these assays?
TDP1 cell CPT: inactive[9.04 µM]; DT40 TDP1 no CPT: inactive[9.04 µM]

Results for O=C(c1cnccn1)N1CCC2(CC1)CN(Cc1ccncc1)C2 ?
TDP1 cell CPT: inactive; DT40 TDP1 no CPT: inactive

What do the screens show for `Oc1ccc(Cl)cc1Cc1cc(Cl)ccc1O`?
HT1080 IDH1KD tx: 23.1µM; HT1080-NT tox: 16.4µM; IL-1B inflam inh: inactive; TDP1 cell CPT: 14.6µM; DT40 TDP1 no CPT: 14.6µM

What do the screens show for `COC(=O)C1=C(c2ccc(F)cc2OCc2ccccc2)C[C@@H]2CC[C@H]1N2C(=O)NCCOc1ccccc1Cl`?
HT1080 IDH1KD tx: inactive; HT1080-NT tox: inconclusive; IL-1B inflam inh: inactive; TDP1 cell CPT: 21µM; DT40 TDP1 no CPT: 16µM

How did O=C1C[C@@H]2OCC=C3CN4CC[C@]56c7ccccc7N1[C@H]5[C@H]2[C@H]3C[C@H]46 do in these assays?
DT40 TDP1 no CPT: inactive

What do the screens show for `CCn1c(O)c(N=Nc2cccc(S(=O)(=O)N3CCOCC3)c2)c(=O)n(CC)c1=S`?
HT1080 IDH1KD tx: inactive; HT1080-NT tox: inactive; IL-1B inflam inh: inconclusive; TDP1 cell CPT: inactive; DT40 TDP1 no CPT: inactive

How did Fc1ccc(CNCCc2ccccc2F)cc1 do in these assays?
HT1080 IDH1KD tx: inactive; HT1080-NT tox: inactive; IL-1B inflam inh: inactive; TDP1 cell CPT: inactive; DT40 TDP1 no CPT: inactive

What do the screens show for `ClC(Cl)(Cl)Cl`?
TDP1 cell CPT: inactive; DT40 TDP1 no CPT: inactive

Results for COc1cccc(CC(=O)N2CCN(Cc3cccc(Cl)c3)CC2)c1 ?
HT1080 IDH1KD tx: inactive; HT1080-NT tox: inactive; IL-1B inflam inh: inactive; TDP1 cell CPT: inactive; DT40 TDP1 no CPT: inconclusive

How did CCn1nc(/C=C/c2ccccc2)nc2c(=O)n(C)c(=O)nc1-2 do in these assays?
HT1080 IDH1KD tx: 1.8µM; HT1080-NT tox: 4.1µM; IL-1B inflam inh: -110; TDP1 cell CPT: 1.6µM; DT40 TDP1 no CPT: 2.1µM

Results for O=C(NC(c1cccnc1)C(F)(F)F)c1cnn(-c2nccc(-c3cccs3)n2)c1C1CC1 (centres undefined) ?
TDP1 cell CPT: inconclusive; DT40 TDP1 no CPT: 21µM

Results for Cc1c(C(=O)NCCC2=CCCCC2)oc2ccc(S(=O)(=O)N3CCC4(CC3)OCCO4)cc12 ?
HT1080 IDH1KD tx: inactive; HT1080-NT tox: inactive; IL-1B inflam inh: -66.2; TDP1 cell CPT: 18.4µM; DT40 TDP1 no CPT: 23.1µM

What do the screens show for `Cc1cc(C(=O)N2CCC3(CC2)OCCO3)no1`?
HT1080 IDH1KD tx: inactive; HT1080-NT tox: inactive; IL-1B inflam inh: inactive; TDP1 cell CPT: inactive; DT40 TDP1 no CPT: inactive

What do the screens show for `Cc1cccc(C)c1-n1nnnc1C(CCc1ccccc1)N1CCC(n2c(=O)[nH]c3ccccc32)CC1` (centres undefined)?
HT1080 IDH1KD tx: inactive; HT1080-NT tox: inactive; IL-1B inflam inh: inactive; TDP1 cell CPT: 5.8µM; DT40 TDP1 no CPT: 5.8µM

How did COc1ccc(NC(=O)Nc2ccc3c(c2)C(=O)N([C@H](C)CO)C[C@H](C)[C@@H](CN(C)S(=O)(=O)c2ccc(OC)cc2)O3)cc1 do in these assays?
HT1080 IDH1KD tx: inactive; HT1080-NT tox: inactive; IL-1B inflam inh: inactive; TDP1 cell CPT: inconclusive; DT40 TDP1 no CPT: inconclusive

How did CC1=C(O)C(=O)C=C2C1=CC=C1[C@]2(C)CC[C@@]2(C)C3C[C@](C)(C(=O)O)CC[C@@]3(C)CC[C@@]12C (some centres undefined) do in these assays?
TDP1 cell CPT: 1µM; DT40 TDP1 no CPT: 0.82µM

What do the screens show for `CCCCC/C(=N/O)c1c(C)[nH]c2ccccc12`?
HT1080 IDH1KD tx: inactive; HT1080-NT tox: inconclusive; IL-1B inflam inh: -62; TDP1 cell CPT: inactive; DT40 TDP1 no CPT: inconclusive

What do the screens show for `CCCCn1c(-c2nonc2NC(=O)c2ccccc2Cl)nc2ccccc21`?
HT1080 IDH1KD tx: inactive; HT1080-NT tox: inactive; IL-1B inflam inh: inactive; TDP1 cell CPT: 10.3µM; DT40 TDP1 no CPT: 23.1µM

How did CCn1c(O)c(N=Nc2ccc(S(=O)(=O)N3CCOCC3)cc2)c(=O)n(CC)c1=S do in these assays?
HT1080 IDH1KD tx: inactive; HT1080-NT tox: inactive; IL-1B inflam inh: -84; TDP1 cell CPT: inactive; DT40 TDP1 no CPT: inactive

Compound activity as filed in PubChem BioAssay.
